Measurements as given in PubChem BioAssay AID652065 (The Scripps Research Institute Molecular Screening Center, 2013).
The whole screen tested about 4,300 compounds, of which about 3,000 (70%) were called active.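 Rule for the calls: active = inhibition above a per-plate cutoff, the mean inhibition of sample wells plus 3 SD (cut at about 35% in these data); inactive = the rest.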 The set was probably picked from earlier hits. The list is a sample of the results.

Experiment: small molecules binding CAG repeat RNA – biochemical, fluorescence, confirmation (AID 652065);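 note: loss of TO-PRO-1 fluorescence as compound displaces dye from 1x1 AA loop RNA; 0% = DMSO only wells and 100% = 100 µM mitoxantrone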
Details: r(CAG) RNA repeat, TO-PRO-1 dye displacement fluorescence; at 3 µM; hits give high values
For `O=C(O)CC/C(=C\c1cc2c(cc1Br)OCO2)c1nc2ccccc2s1`, the inhibition was 50.5% (active).
With `Cc1cc(N2C(=O)C(O)=C(C(=O)c3ccc(C)o3)C2c2ccc(OCc3ccccc3)cc2)no1` (stereo not given) the inhibition was 64.8% (active).
In the case of `CCOc1ccc(C(=O)Nc2ccc(S(=O)(=O)Nc3cc(C)on3)cc2)cc1`, the inhibition is reported as 23.1% (inactive).
With `COc1cccc2sc(NNC(=O)c3nc4ccccc4s3)nc12` the inhibition was 85% (active).
For `NC(c1ccccc1)c1csc(NC(=O)Nc2cccc(C(F)(F)F)c2)n1` (stereo not given), the inhibition was 59.1% (active).
With `CCOc1cc(C(=O)Nc2ccc(S(=O)(=O)Nc3cnc4ccccc4n3)cc2)cc(OCC)c1OCC` the inhibition was 66.4% (active).
With `Cc1ccc(-n2c(SCC(=O)Nc3ccc(S(=O)(=O)Nc4nccs4)cc3)nnc2-c2ccccn2)cc1` the inhibition was 60.6% (active).
With `COCCNC(=O)Nc1ccc2nc(-c3ccco3)c(-c3ccco3)nc2c1` the inhibition was 61.6% (active).
With `O=C(NNc1c2ccccc2nc2ccccc12)c1cc2ccccc2cc1O` the inhibition was 45.6% (active).
For `O=C(c1cccnc1)N(c1cc2sc(=O)oc2c2ccccc12)S(=O)(=O)c1ccccc1`, the inhibition was 57.6% (active).
In the case of `O=C(O)c1ccc(NC(=O)c2cn(-c3ccccc3)nc2-c2ccc(Cl)cc2)cc1`, the inhibition is reported as 62.6% (active).
With `CC(Oc1ccc2ccccc2c1)C(=O)NNC(=S)NC(=O)c1ccco1` (stereo not given) the inhibition was 42.4% (active).
In the case of `O=c1ccc2c(-c3ccccc3S(=O)(=O)O)c3ccc(O)c(O)c3oc-2c1O`, the inhibition is reported as 91.4% (active).
In the case of `COc1ccc(-c2cc(=O)oc3cc(OCC(=O)N[C@@H](Cc4c[nH]c5ccccc45)C(=O)O)ccc23)cc1`, the inhibition is reported as 65.3% (active).
In the case of `Cc1ccc(C(=O)Oc2coc(CSc3nnc(NC(=O)c4cccs4)s3)cc2=O)cc1C`, the inhibition is reported as 60.6% (active).
In the case of `Cc1cc(NS(=O)(=O)c2ccc(NC(=O)CSc3nnc(SCc4ccc(F)cc4)s3)cc2)nc(C)n1`, the inhibition is reported as 45% (active).
With `CCOC(=O)C1Nc2ccc(C(F)(F)F)cc2C2C=CCC12` (stereo not given) the inhibition was 18.9% (inactive).
In the case of `Cc1ccccc1OCC(=O)Nc1nnc(S(=O)(=O)N2CCCC2)s1`, the inhibition is reported as 33.1% (inactive).
With `COc1ccc(C(CNC(=O)c2cccc(S(=O)(=O)Nc3ccccc3Cl)c2)N2CCOCC2)cc1` (stereo not given) the inhibition was 63.9% (active).
In the case of `COc1ccc(OCC(=O)Nc2nnc(-c3ccco3)s2)cc1`, the inhibition is reported as 12.6% (inactive).
For `Cc1ccc(CNC(=O)C2CCN(S(=O)(=O)c3ccc4nc5c(c(C(=O)O)c4c3)CC(C)CC5)CC2)cc1` (stereo not given), the inhibition was 36.4% (active).
With `CCc1nnc(NS(=O)(=O)c2ccc(N=Cc3c(C)[nH]n(-c4ccc(C)cc4)c3=O)cc2)s1` the inhibition was 69.2% (active).
With `O=C(Cc1ccccc1)Nc1ccc(C(=O)Nc2ccccc2C(=O)O)cc1` the inhibition was 50.5% (active).
In the case of `NC(c1csc(NC(=O)Nc2cccc(C(F)(F)F)c2)n1)C1CCCCC1` (stereo not given), the inhibition is reported as 24.4% (inactive).
With `COC(=O)c1sccc1NC(=O)CSc1ccccc1NS(=O)(=O)c1cc(Cl)ccc1Cl` the inhibition was 73% (active).
With `O=C(Nc1nc(-c2ccco2)c(-c2ccco2)s1)c1ccco1` the inhibition was 34.7% (active).
For `Cc1cc(C(=O)N/N=C/c2ccc(O)c([N+](=O)[O-])c2)c(C)n1-c1ccc(F)cc1`, the inhibition was 42.6% (active).
With `Cc1ccc(SC(CC(=O)c2ccc(C(C)(C)C)cc2)C(=O)O)cc1` (stereo not given) the inhibition was 44.7% (active).
With `CC1(C(=O)NS(=O)(=O)c2ccc(C#N)cc2)CCN1C(=O)c1ccc(C2CCCCC2)cc1` (stereo not given) the inhibition was 51.7% (active).
For `Cc1ccc(S(=O)(=O)Nc2nc3ccccc3s2)cc1[N+](=O)[O-]`, the inhibition was 29.7% (inactive).
For `O=C(O)c1cccc(NC(=O)c2cc(-c3cccc(Cl)c3)nc3ccccc23)c1`, the inhibition was 46.1% (active).
In the case of `COc1cc(C(=O)Nn2c(O)c(C3=c4ccccc4=NC3=O)sc2=S)ccc1O`, the inhibition is reported as 14.6% (inactive).
In the case of `Cc1ccc(OCCC(=O)Nc2ccc(S(=O)(=O)Nc3nccs3)cc2)cc1`, the inhibition is reported as 35% (active).
For `CO/N=C(\C(=O)N[C@@H]1C(=O)N2C(C(=O)O)=C(COC(C)=O)CS[C@H]12)c1csc(N)n1` (stereo in doubt), the inhibition was 48.1% (active).
In the case of `O=C1c2cccc3cccc(c23)C(=O)N1CCCCCc1n[nH]c(=S)o1`, the inhibition is reported as 26.9% (inactive).
In the case of `COc1ccccc1/C=C/C=N/n1c(-c2ccc(Cl)cc2Cl)n[nH]c1=S`, the inhibition is reported as 42.1% (active).
In the case of `O=C(N/N=C/c1cccnc1)c1cc2ccccc2cc1O`, the inhibition is reported as 9.03% (inactive).
With `Cc1ccc(-n2ncc3c(Nc4cccc(C(=O)O)c4)ncnc32)cc1` the inhibition was 23.1% (inactive).
In the case of `CCc1nnc(NS(=O)(=O)c2ccc(NC(=O)c3cccc(OC(F)(F)C(F)F)c3)cc2)s1`, the inhibition is reported as 56.7% (active).
In the case of `Cc1cc(/C=C2/C(=N)N3C(=NC2=O)SN=C3S(C)(=O)=O)c(C)n1-c1ccccc1`, the inhibition is reported as 81.7% (active).
With `CC(=O)Nc1ccc(C(=O)Nc2nc(-c3cc(C)n(Cc4ccccc4)c3C)cs2)cc1` the inhibition was 20.6% (inactive).
In the case of `CCOc1ccc(-n2c(O)c(/C=N/Nc3nnc(C)c(=O)[nH]3)c3ccccc3c2=O)cc1`, the inhibition is reported as 52.6% (active).
In the case of `Cc1ccc(N=C2NC(=O)/C(=C/C=C/c3ccco3)S2)cc1C`, the inhibition is reported as 48.9% (active).
In the case of `CCOc1cc(/C=C(\C#N)c2nc(-c3cccs3)c(NC(C)=O)s2)ccc1O`, the inhibition is reported as 40.4% (active).
For `O=C(Nc1ccc(S(=O)(=O)Nc2nccs2)cc1)c1cccc(S(=O)(=O)N2CCOCC2)c1`, the inhibition was 20.8% (inactive).
With `N#CCC(=O)Nc1ccc(C(=O)OCC(=O)Nc2sc3c(c2C#N)CCCC3)cc1` the inhibition was 33.2% (inactive).
With `Cc1ccc(-n2c(SCC(=O)Nc3ccc(S(=O)(=O)Nc4nccs4)cc3)nnc2-c2ccncc2)cc1` the inhibition was 67.3% (active).
In the case of `O=c1cc(CN2CCN(S(=O)(=O)/C=C/c3ccccc3)CC2)c2ccc(O)cc2o1`, the inhibition is reported as 22.5% (inactive).
In the case of `O=C(Nc1ccc2c(c1)CCC2)c1cccc(S(=O)(=O)Nc2ccccc2Cl)c1`, the inhibition is reported as 40% (active).
With `CSc1ccc(C=Nn2c(-c3ccc(F)cc3)n[nH]c2=S)cc1` the inhibition was 41.7% (active).
In the case of `Cc1ccccc1S(=O)(=O)N1[C@@H](c2cccc(Cl)c2)C(C(=O)O)=CC[C@H]1c1ccc(Cl)cc1`, the inhibition is reported as 83.1% (active).
For `Cc1ccc(NC(=O)Nc2nnc(-c3ccncc3)s2)cc1`, the inhibition was 25.5% (inactive).
For `N#Cc1c(-c2ccccc2)cc(-c2ccccc2)nc1SCC(=O)O`, the inhibition was 44.6% (active).
In the case of `Cc1ccc(Nc2nc(CSc3nnnn3-c3ccccc3)cc(=O)[nH]2)cc1`, the inhibition is reported as 50.7% (active).
With `CSc1nnc(NC(=O)c2nc(S(=O)(=O)Cc3ccc(C)cc3)ncc2Cl)s1` the inhibition was 37.4% (active).
